Experimental data from the supplement of paper PMC8728848.
Many of the other results were omitted from the sample, so the strongest signals are more common in it than they were.

Columns and labels:
Experiment in all cases: glycan array binding signal (z-score within array); higher = stronger binding
Settings in all cases: glycan notation: IUPAC condensed, linker removed
Fuc(a1-2)Gal(b1-3)GlcNAc = target: Fuc(a1-2)Gal(b1-3)GlcNAc
Summary of the method: (§1)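 Glycan array data came from 3228 arrays in the Consortium for Functional Glycomics database, and only arrays with an available protein sequence were kept. Glycan names were put into IUPAC-condensed notation, and columns mapping to the same glycan were averaged. The binding signal is a within-array Z-score, averaged across arrays of one protein sequence run at different concentrations or buffers and across linkers. A negative Z-score can be read as non-binding.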

[1] = target: Fuc(a1-2)Gal(b1-3)GlcNAc(b1-3)[Gal(b1-4)GlcNAc(b1-6)]Gal(b1-4)Glc
Summary of the method: as §1

[2] = target: Fuc(a1-2)Gal(b1-3)[Fuc(a1-4)]GlcNAc
Summary of the method: as §1

[3] = target: Fuc(a1-2)Gal(b1-3)[Fuc(a1-4)]GlcNAc(b1-2)Man(a1-3)[Fuc(a1-2)Gal(b1-3)[Fuc(a1-4)]GlcNAc(b1-2)Man(a1-6)]Man(b1-4)GlcNAc(b1-4)[Fuc(a1-6)]GlcNAc(b1-4)[Fuc(a1-6)]GlcNAc
Summary of the method: as §1

[4] = target: Fuc(a1-2)Gal(b1-3)[Fuc(a1-4)]GlcNAc(b1-3)[Fuc(a1-3)[Gal(b1-4)]GlcNAc(b1-6)]Gal(b1-4)Glc
Summary of the method: as §1

[5] = target: Fuc(a1-2)Gal(b1-4)GlcNAc(b1-2)Man
Summary of the method: as §1

[6] = target: Fuc(a1-2)Gal(b1-4)GlcNAc(b1-3)Gal(b1-4)GlcNAc(b1-2)Man(a1-3)[Fuc(a1-2)Gal(b1-4)GlcNAc(b1-3)Gal(b1-4)GlcNAc(b1-2)Man(a1-6)]Man(b1-4)GlcNAc(b1-4)GlcNAc
Summary of the method: as §1

[7] = target: Fuc(a1-2)[Gal(a1-3)]Gal(b1-4)GlcNAc(b1-3)GalNAc
Summary of the method: as §1

[8] = target: Fuc(a1-2)[GalNAc(a1-3)]Gal
Summary of the method: as §1

[9] = target: Fuc(a1-2)[GalNAc(a1-3)]Gal(b1-3)GalNAc(a1-3)[Fuc(a1-2)]Gal(b1-4)GlcNAc
Summary of the method: as §1

[10] = target: Fuc(a1-2)[GalNAc(a1-3)]Gal(b1-3)GlcNAc
Summary of the method: as §1

[11] = target: Fuc(a1-2)[GalNAc(a1-3)]Gal(b1-3)GlcNAc(b1-3)GalNAc
Summary of the method: as §1

[12] = target: Fuc(a1-2)[GalNAc(a1-3)]Gal(b1-4)[Fuc(a1-3)]GlcNAc(b1-3)GalNAc
Summary of the method: as §1

[13] = target: Fuc(a1-3)[Gal3S(b1-4)]GlcNAc
Summary of the method: as §1

[14] = target: Gal(a1-4)Gal(b1-3)GlcNAc(b1-2)Man(a1-3)[Gal(a1-4)Gal(b1-3)GlcNAc(b1-2)Man(a1-6)]Man(b1-4)GlcNAc(b1-4)GlcNAc
Summary of the method: as §1

[15] = target: Gal(b1-3)GlcNAc(b1-3)Gal(b1-4)GlcNAc(b1-2)Man(a1-3)[Gal(b1-3)GlcNAc(b1-3)Gal(b1-4)GlcNAc(b1-2)Man(a1-6)]Man(b1-4)GlcNAc(b1-4)GlcNAc
Summary of the method: as §1

[16] = target: Gal(b1-3)[Fuc(a1-4)]GlcNAc(b1-6)GalNAc
Summary of the method: as §1

[17] = target: Gal(b1-4)GalNAc(a1-3)[Fuc(a1-2)]Gal(b1-4)GlcNAc
Summary of the method: as §1

[18] = target: Gal(b1-4)GlcNAc(b1-2)[Gal(b1-4)GlcNAc(b1-6)]Man(a1-6)[Gal(b1-4)GlcNAc(b1-2)Man(a1-3)]Man(b1-4)GlcNAc(b1-4)[Fuc(a1-6)]GlcNAc
Summary of the method: as §1

[19] = target: Gal(b1-4)GlcNAc(b1-3)Gal(b1-4)GlcNAc(b1-2)Man(a1-3)[Gal(b1-4)GlcNAc(b1-3)Gal(b1-4)GlcNAc(b1-2)Man(a1-6)]Man(b1-4)GlcNAc(b1-4)[Fuc(a1-6)]GlcNAc
Summary of the method: as §1

[20] = target: Gal(b1-4)GlcNAc(b1-3)Gal(b1-4)GlcNAc(b1-3)Gal(b1-4)GlcNAc(b1-2)Man(a1-3)[Gal(b1-4)GlcNAc(b1-3)Gal(b1-4)GlcNAc(b1-3)Gal(b1-4)GlcNAc(b1-2)Man(a1-6)]Man(b1-4)GlcNAc(b1-4)[Fuc(a1-6)]GlcNAc
Summary of the method: as §1

[21] = target: Gal(b1-4)GlcNAc(b1-3)Gal(b1-4)GlcNAc(b1-3)Gal(b1-4)GlcNAc(b1-3)Gal(b1-4)GlcNAc(b1-2)Man(a1-3)[Gal(b1-4)GlcNAc(b1-3)Gal(b1-4)GlcNAc(b1-3)Gal(b1-4)GlcNAc(b1-3)Gal(b1-4)GlcNAc(b1-2)Man(a1-6)]Man(b1-4)GlcNAc(b1-4)[Fuc(a1-6)]GlcNAc
Summary of the method: as §1

[22] = target: Gal(b1-4)GlcNAc(b1-3)Gal(b1-4)GlcNAc(b1-3)Gal(b1-4)GlcNAc(b1-3)Gal(b1-4)GlcNAc(b1-3)Gal(b1-4)GlcNAc(b1-2)Man(a1-3)[Gal(b1-4)GlcNAc(b1-3)Gal(b1-4)GlcNAc(b1-3)Gal(b1-4)GlcNAc(b1-3)Gal(b1-4)GlcNAc(b1-3)Gal(b1-4)GlcNAc(b1-2)Man(a1-6)]Man(b1-4)GlcNAc(b1-4)GlcNAc
Summary of the method: as §1

B1: SJCP1084 (Schistosoma japonicum) (protein)
chain: MRIINLVIISTALLLINLLQTKSQANGEDTKNGTPDDPGLTKSTELKVEVQALLKDKKTNMRVKWNENLLDNTKPEYHNLRDEACELLLQIVRSVVPLSQDDGECKDVTFTKYVVGTKDGAVNVKLTITFKDSVAINQKPMDLKLKLENDFKNLQSESTLKATKPTFTVKVEKRLIPISKPQTTPPTTAKNDASKENVGDIGGEDSTVPTAAPATAASANEEKDEGDKDNKDSQHPNVLTSNVNDRNLIIALVALMILAIGVALTAAVKQR
glycan array binding signal (z-score) (Fuc(a1-2)Gal(b1-3)GlcNAc): 0.181 | glycan array binding signal (z-score) [1]: -0.827 | glycan array binding signal (z-score) [2]: 0.425 | glycan array binding signal (z-score) [3]: -0.159 | glycan array binding signal (z-score) [4]: -0.831 | glycan array binding signal (z-score) [5]: 1.24 | glycan array binding signal (z-score) [6]: 4.99 | glycan array binding signal (z-score) [7]: -0.455 | glycan array binding signal (z-score) [8]: 0.405 | glycan array binding signal (z-score) [9]: -0.717 | glycan array binding signal (z-score) [10]: 0.643 | glycan array binding signal (z-score) [11]: 2.68 | glycan array binding signal (z-score) [12]: -0.545 | glycan array binding signal (z-score) [13]: -1.01 | glycan array binding signal (z-score) [14]: 3.06 | glycan array binding signal (z-score) [15]: 0.617 | glycan array binding signal (z-score) [16]: -0.381 | glycan array binding signal (z-score) [17]: -0.495 | glycan array binding signal (z-score) [18]: 2.77 | glycan array binding signal (z-score) [19]: 4.14 | glycan array binding signal (z-score) [20]: 3.35 | glycan array binding signal (z-score) [21]: 3.73 | glycan array binding signal (z-score) [22]: 4.37
